mIDH1 inhibitor: human IDH1 R132H inhibition. IDH1-R132H enzyme, NADPH consumption, diaphorase/resazurin fluorescence. AID 602179. O75874. Potency, µM (series often up to 76.6 µM), hits mostly inhibitors. hit rate 0.093% among 390,000; further: nearly all actives have a fitted effect of over 65% in size
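IDH1-R132H (0.5 ug/mL) preincubated 30 min with compound, then NADPH (0.016 mM) and alpha-KG (2 mM) added; 80 min at RT, pH 7.5. Remaining NADPH coupled via diaphorase/resazurin to fluorescence (540/590 nm); concentration-response curves normalized to no-enzyme control.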
GLP1R cytotox: cytotoxic in the GLP-1 receptor inverse agonist counter-screen; HEK293 cAMP-luciferase reporter cells, luminescence, 24 h; Potency, µM (highest dose often 38.3 µM), hits mostly inhibitors; hit rate 0.13% among 410,000;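 further: loss of luciferase light is scored as toxicity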
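Quantitative HTS format, 1536 wells, 200 cells/uL seeded. Compounds: 23 nL, 24 h, 37 °C. Detection: luciferase reagent, luminescence at 12 min RT; decreased signal taken as cytotoxic.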
GLP-1R agonist: GLP-1 receptor (human) agonism; AID 624172; P43220; hit rate 0.007% among 380,000; Potency, µM (titrated, usually from 45.6 µM), actives largely listed as activators; HEK293 GLP-1R CRE-luciferase, luminescence, 4-6 h; cells express a hypersensitive GLP-1R form
TrxR1 substrate: rat thioredoxin reductase 1 substrate activity | O89049 | purified TrxR1 substrate turnover, NADPH consumption readout | Potency, µM (top dose mostly 114 µM) | hit rate 0.01% among 390,000 | AID 588456; further: nearly all actives have a fitted effect of over 50% in size
Target sequence (O89049 whole entry, looked up): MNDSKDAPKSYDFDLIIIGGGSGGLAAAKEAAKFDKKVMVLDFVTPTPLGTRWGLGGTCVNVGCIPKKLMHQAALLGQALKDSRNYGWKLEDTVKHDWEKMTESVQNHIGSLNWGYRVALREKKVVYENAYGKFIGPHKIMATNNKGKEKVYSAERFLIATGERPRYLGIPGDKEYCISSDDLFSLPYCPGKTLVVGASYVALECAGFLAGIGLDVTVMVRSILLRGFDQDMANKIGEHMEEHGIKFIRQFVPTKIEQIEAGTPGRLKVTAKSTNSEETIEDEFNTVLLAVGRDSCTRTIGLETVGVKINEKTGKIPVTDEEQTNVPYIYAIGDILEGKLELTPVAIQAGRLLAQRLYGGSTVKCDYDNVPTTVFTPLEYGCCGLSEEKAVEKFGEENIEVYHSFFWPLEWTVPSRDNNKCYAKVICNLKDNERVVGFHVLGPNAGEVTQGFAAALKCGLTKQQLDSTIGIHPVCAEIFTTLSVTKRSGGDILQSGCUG
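Rat TrxR1, dispensed at 90 nM, was prereduced with 400 uM NADPH (final) for 5 min at ~22 deg C, then incubated with compound 15 min before 400 uM selenite. A first-read NADPH fluorescence drop versus no-compound background flagged substrates.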
TrxR1 inh: inhibitors of rat thioredoxin reductase 1; hit rate 1% among 390,000; recombinant rTrxR1, NADPH fluorescence consumption, selenite substrate; O89049; Potency, µM (series often up to 114 µM), hits mostly inhibitors; further: nearly all actives have a fitted effect of over 65% in size
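Rat TrxR1 (90 nM in the dispensed reagent) was pre-reduced with 400 uM NADPH for 5 min at room temperature, then incubated with compound for 15 min. After 400 uM selenite was added, NADPH fluorescence (Ex 340/Em 450 nm) was followed for 8 min.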
GLP-1R inv ag: GLP-1 receptor (human) inverse agonism; P43220; hit rate 1.6% among 410,000; AID 624417; HEK293 GLP-1R CRE-luciferase, luminescence, 24 h; GLP-1R form is constitutively active; Potency, µM (highest dose often 38.3 µM), hits mostly inhibitors; further: nearly all actives have a fitted effect of over 55% in size
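Readout was luciferase luminescence, measured 12 min after detection reagent at room temperature. Beforehand, GLP-1R reporter HEK293 cells had sat 12 h, then received compounds for 24 hr at 37 deg C.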
Of the large screens only hits and unclear results are named; the others gave an inactive call. An excerpt weighted towards active compounds, which were near 2.7% of everything screened. The call rests on the fitted dose curve; in most records, active means well fitted curve in the direction sought with a large enough effect; inconclusive means small, poorly fitted or top-dose-only effect, or another doubt; inactive means no such curve, though single readings can be large; an effect the other way counts as inactive or inconclusive.

N=c1c(S(=O)(=O)c2ccccc2)cc2c(=O)n3ccccc3nc2n1C1CCCCC1	GLP-1R inv ag 10µM
Cc1c(C(=O)N2c3ccccc3CC2C)oc2ccccc12 (configuration not stated)	GLP-1R inv ag 10µM
O=c1cc(-c2ccc(F)cc2)nc(SCc2nc(-c3ccc(Cl)cc3)no2)[nH]1	none (no result: GLP-1R agonist)
CN(C)c1ccc(/C=C/c2ccnc3ccccc23)c(N)c1	none (no result: mIDH1 inhibitor, GLP1R cytotox, GLP-1R agonist, GLP-1R inv ag)
CCn1c(CNC(=O)c2ccc(OC)cc2)nnc1SCC(=O)Nc1cccc(C)c1C	none
O=C(CCNc1cccc(F)c1)c1cccc([N+](=O)[O-])c1	TrxR1 inh 6.31µM
COC(=O)c1ccc(OC)c(Cn2c(=O)n(-c3cccc(Cl)c3)c(=O)c3c2c2cc(C)ccc2n3C)c1	none (no result: GLP-1R agonist)
CCOC(=O)C[n+]1cccc(Br)c1	none (no result: mIDH1 inhibitor, GLP1R cytotox, GLP-1R agonist, GLP-1R inv ag)
COc1ccc(OC)c(NC(=O)CSC2=Nc3ccccc3C3=NC(CCC(=O)NCCc4ccccc4)C(=O)N23)c1 (configuration not stated)	none (no result: GLP-1R agonist)
COc1ccc(-c2nc3ccccc3nc2-c2ccc(OC)cc2)cc1	GLP-1R inv ag inconclusive
CC(C)c1ccc(NC(=O)C(c2ccc3c(c2)OCO3)N2CCC3(CC2)OCCO3)cc1 (configuration not stated)	GLP-1R inv ag inconclusive
CC(=O)Nc1ccc(NC(=O)C2(c3cccs3)CCOCC2)cc1	mIDH1 inhibitor inconclusive (no result: GLP-1R agonist)
O=C(CN1C(=O)CSc2ccc(S(=O)(=O)N3CCCC3)cc21)NCc1ccc(F)cc1Cl	GLP-1R inv ag inconclusive
CC(C)C[C@@H](CN1CCCC1CN1C(=S)NC[C@@H]1Cc1ccc(O)cc1)N1C[C@H](Cc2ccc(O)cc2)N(CCc2ccccc2)C1=S (some centres not stated)	GLP1R cytotox inconclusive, GLP-1R inv ag 7.9µM
COc1ccc(OC)c(-c2noc(N3CCN(c4cc(C)ccc4C)CC3)n2)c1	none
O=C1NC(=Nc2ccccc2)S/C1=C\C=C\c1ccco1	GLP1R cytotox inconclusive, TrxR1 inh 79µM
C/C=C\C(=O)Nc1cccc(C2=NOC3(C2)C[C@@H](C(N)=O)N(C(=O)C2(C)CC2)C3)c1 (some centres not stated)	none
COc1ccc(C(=O)c2c(C(F)(F)F)oc3c2C(=O)c2ccccc2C3=O)cc1	GLP-1R inv ag 7.1µM
CCOC(=O)C(=O)Cc1nc(OCc2ccccc2)cc(OCc2ccccc2)n1	GLP-1R inv ag 10µM
CCC(C(=O)OCC(=O)N1C(C)CCCC1C)c1ccccc1 (configuration not stated)	GLP-1R inv ag 8.9µM
COc1ccc2nc(N3C(=O)CNC3=S)sc2c1	GLP1R cytotox 7.9µM, GLP-1R inv ag inconclusive
CN(C)c1ccc(CNC(=O)CCNS(=O)(=O)c2cc(Br)cnc2N)cc1	GLP-1R inv ag 4.47µM
CCOc1cccc(/C=C(/C#N)c2nc3ccccc3[nH]2)c1OCC(=O)O	none
CCCCCCN(C(=O)CCCN1C(=O)NC(c2ccc(-c3ccccc3)cc2)C(C(=O)OCc2ccccc2)=C1C)C(C)C(=O)NCCCC (configuration not stated)	GLP-1R inv ag 11µM
CC1CCc2c(sc3nnn(CC(=O)Nc4ccccc4Cl)c(=O)c23)C1 (configuration not stated)	none (no result: GLP-1R agonist)
COc1ccc(-n2ncc3c2CC(C)(C)CC3NC(=O)c2oc(C)cc2C)cc1 (configuration not stated)	none
Cc1ccc(S(=O)(=O)N2CCCC(C(=O)NCc3ccc4c(c3)OCO4)C2)cc1 (configuration not stated)	GLP-1R inv ag inconclusive
Cc1ccccc1OCC(=O)NCC(C)NC(=O)COc1ccccc1C (configuration not stated)	none (no result: mIDH1 inhibitor, GLP1R cytotox, GLP-1R agonist, GLP-1R inv ag)
O=C(CCNS(=O)(=O)c1cccc2nsnc12)Nc1ccc(F)cc1	none
CC(=O)c1ccc(NC(=S)Nc2cccc3cnccc23)cc1	TrxR1 inh 22.4µM
Cn1cc(-c2cc3n(n2)CCC(=O)N3CCCC(=O)NCc2ccc(F)cc2)c2ccccc21	GLP1R cytotox inconclusive, GLP-1R inv ag inconclusive (no result: GLP-1R agonist)
COCCCNC(=O)Cn1cnc2sc(C)c(S(=O)(=O)N3CCC(C)CC3)c2c1=O	none (no result: GLP-1R agonist)
Cc1ccc(C(=O)NCCNc2ccc([N+](=O)[O-])cc2C(F)(F)F)cc1	GLP1R cytotox inconclusive, GLP-1R inv ag 10µM
CCCC(=O)C1=C(O)C(C(=O)OC)C(C)(C)CC1=Nc1cccc2ccccc12 (configuration not stated)	GLP-1R inv ag 7.9µM
COCc1c(C(=O)NCc2ccccc2CN2CCCC2)oc2ccccc12	GLP-1R inv ag 10µM
CC(C)c1ccccc1NC(=O)c1cccc(NC(=O)c2ccccc2)c1	GLP-1R inv ag 10µM
COc1cc(C(=O)NCCc2sc(-c3cccc(F)c3)nc2C)cc(OC)c1OC	none (no result: GLP-1R agonist)
Cc1ccc(C(=O)OCn2ncc(Cl)c(Cl)c2=O)cc1	GLP1R cytotox inconclusive, TrxR1 inh 12.6µM, GLP-1R inv ag inconclusive
COc1ccc(OC)c(N(CC(=O)NCCSCc2ccco2)S(=O)(=O)c2ccccc2)c1	none
Cc1nc(-c2ccc(S(=O)(=O)N(Cc3ccccc3)C(C)C)cc2)co1	GLP-1R inv ag inconclusive
Cc1noc(C)c1COc1cccc(C(=O)OCCOc2ccc(F)cc2)c1	GLP-1R inv ag 10µM
Cc1cccc(N2CCN(C(=O)Cn3ncc4c3-c3cc(C)ccc3OC4)CC2C)c1 (configuration not stated)	GLP-1R inv ag 11µM (no result: GLP-1R agonist)
CCc1ccc(C(O)c2ncc(-c3cccc(C(F)(F)F)c3)[nH]2)cc1 (configuration not stated)	GLP-1R inv ag inconclusive (no result: mIDH1 inhibitor, TrxR1 substrate, TrxR1 inh)
Cc1cc(C)c2[nH]c(=O)c(C(c3nnnn3CC3CCCO3)N3CCC(C)CC3)cc2c1 (configuration not stated)	TrxR1 inh 20µM
COCCn1c(SCC(=O)c2ccc3c(c2)OCCO3)nnc1-c1ccco1	TrxR1 inh inconclusive
